# From the supplement of paper PMC11417369
# Over roughly 25,000 sequences, “ln(normalized median fluorescence intensity)” has its median near 6.7; the highest 2% begin near 10. For the sample, the highest values were picked, then their nearest neighbours and some sequences at random.
# System: PfHDP1 homeodomain (GST-tagged)
# Test: gcPBM binding intensity (ln(normalized median fluorescence intensity)); higher = stronger DNA binding
# Summary of the method: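 Plasmodium falciparum DNA-binding domains carrying a GST tag were expressed in E. coli and applied for 1 h, at about 25 μg on average, to an Agilent 4 × 180k array. The array held primer-extended double-stranded 36-bp intergenic genomic probes together with negative controls, and binding took place in 1× PBS with 1% milk, 0.2 mg/ml BSA, 0.5% salmon testes DNA and 0.03% Triton X-100. An Alexa488 anti-GST antibody detected bound protein, and the array was scanned at 488 nm. Binding intensity is taken as the highest Masliner-normalised natural-log median intensity across replicate spots of either probe orientation.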
row,Sequence,gcPBM binding intensity (ln)
1,ATATAAATATAGTGTGCACACACATAATATATATAT [CACACA_site8713],10.7
2,ATATTTTATTTATATACACACACATATATATATTAT [CACACA_site8177],7.22
3,CATGCTTATATGTGCACACACAAAAGAAAAGAAAAA [CACACA_site1655],11
4,TTTTTTTTTTATTTTGCACACTTCTAATTTAGTTCT [CACACA_site5828],10.7
5,ATATATTTTATACATACACACATATATATATTTTTT [CACACA_site3940],6.83
6,ACACATAAATGAATAAATAAATAAATATAAATATAA [CACACA_negctrl_site1784],6.21
7,ATAATAATATTATTTTGTACATATGTGCTTATTTAT [XGTACX_site5540],7.11
8,TTTTCTGTATATTGTGTGCACACAATTAACAAAAAA [GTGCAC_site9817],10.6
9,GAGAAATGGGGACACACACACATATTATATATATAT [CACACA_site4943],8.53
10,TAATATAATATATGCACACAAATATGTATTTATGTG [CACACA_site5210],10.1
11,ATATATATATATATATGTACATACATACATAGAACT [XGTACX_site2214],9.21
12,AAAAGTACAATATATATGTATGTGTATAGAATGGTT [TGCATGCA_negctrl_site76],7.28
13,ATGTGCACATATAAAAGTACACGCACATATATATAT [XGTACX_site1238],11
14,CACTTCATAAAAATTGCACACATATAATAATGTACA [CACACA_site8692],10.1
15,ATTTAGAAAAATAAAACACACATATATCTGTAAATA [CACACA_site6119],6.53
16,AATATATCTTATTTAACACACACAAAGAAAATAGAA [CACACA_site9242],7.34
17,AAAAATATTTAAAATACACACATATCTATAATATAT [CACACA_site7032],6.36
18,ATATAGTTGTCATATTGTACACTTTAGGGTTGGTTA [XGTACX_site7339],6.64
19,ATGCATCATTTATTTGCACACCTATTATATACTTTT [CACACA_site2097],10.1
20,TATATTATATGTATTGCACACCTTCAACAACTACTT [CACACA_site8121],10.5
21,TATTAACACTTTATAGAAACAAAAAAATAAGCAAAA [XGTACX_negctrl_site295],6.79

row,Sequence,gcPBM binding intensity (ln)
1,TCATACATTTTCCTTGCACACATTTATAATTAATGG [CACACA_site4511],8.55
2,TTAAATTACTAATGTGCACACATACTAACGTTTAAA [CACACA_site3573],11
3,TATATATATATAACAACACACACAGATCATAAAACT [CACACA_site8670],8.9
4,ATAAAAATCAAAAAAAATACATAATAGTAATAATAA [GTGCAC_negctrl_site481],6.42
5,ATATATATATATAGTGCACACTTAAGAATATAAAGA [CACACA_site4771],10.3
6,AAATATTTATAAATTGCACACAAATAATAACATTAT [CACACA_site8737],10.2
7,GTATGTGTATGTGTATGTACATATGTATGTATAAAA [XGTACX_site8191],8.13
8,GAAAATAGAAAAAGCACACATATATTTTGGAATGTA [CACACA_site551],6.5
9,CATAAATTAATAGTCACACACGTATTTTTTATATAT [CACACA_site2526],6.16
10,GAATAAATTAAAAATGCACACTTTGATGGGTACATT [CACACA_site5220],8.68
11,ATATATATATATATATGTACATATTTTTAATTATAA [XGTACX_site7444],9.45
12,ATTTTTTTTTTTTTATGTACATATAGGTGCAAATCA [XGTACX_site6748],11.1
13,ATAAAATATAAAAACGCACACAATTATAAGGGTGTA [CACACA_site177],6.96
14,TTTTTAGTTAATTAAACACACAAAAAAAAAAATAAA [CACACA_site3930],6.4
15,GTCCTCATCCACTATGCACACAAAAAAGAAATACAC [CACACA_site9131],10.5
16,TATTCATATTTAAAGGTGCAATATTTATTTTGTACA,9.16
17,TATATATATATATATGTGCACTGGACATATTTTTAT [GTGCAC_site9721],9.84
18,TGTAGAAATGGGTGCACACACATATATAATATATAT [CACACA_site2507],10.7
19,ATACATATGGTGGATCGTACATATATATAATATGTA [XGTACX_site8631],6.5
20,TTACAATAAATTATAGTGCAATATTTTATTTAATAT,10.6
21,AATATGAAATATATTACACACATTTATATGTTGAAA [CACACA_site1427],6.31
